From PubChem BioAssay
CYP2C9 activ – CYP2C9 (human) activation; P11712; recombinant CYP2C9, luciferin-H conversion, luminescence; stronger effect = higher value; factor 1 = untreated enzyme, 0 = blocked; activation factor at 5 µM; actives 1.4% (n = 96,000);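 active = activation factor of 2 or more for CYP2C9 at a 5 µM dose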;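 note: 0 = sulfaphenazole-blocked wells and 1 = vehicle-only wells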
PLAP activator – activators of human placental alkaline phosphatase. P05187. purified PLAP enzyme, luminescent substrate read-out; stronger effect = higher value. activation fold at 20 µM. actives 1.2% (n = 96,000); in the data active = activation fold above about 2
Target sequence (P05187 whole entry, looked up): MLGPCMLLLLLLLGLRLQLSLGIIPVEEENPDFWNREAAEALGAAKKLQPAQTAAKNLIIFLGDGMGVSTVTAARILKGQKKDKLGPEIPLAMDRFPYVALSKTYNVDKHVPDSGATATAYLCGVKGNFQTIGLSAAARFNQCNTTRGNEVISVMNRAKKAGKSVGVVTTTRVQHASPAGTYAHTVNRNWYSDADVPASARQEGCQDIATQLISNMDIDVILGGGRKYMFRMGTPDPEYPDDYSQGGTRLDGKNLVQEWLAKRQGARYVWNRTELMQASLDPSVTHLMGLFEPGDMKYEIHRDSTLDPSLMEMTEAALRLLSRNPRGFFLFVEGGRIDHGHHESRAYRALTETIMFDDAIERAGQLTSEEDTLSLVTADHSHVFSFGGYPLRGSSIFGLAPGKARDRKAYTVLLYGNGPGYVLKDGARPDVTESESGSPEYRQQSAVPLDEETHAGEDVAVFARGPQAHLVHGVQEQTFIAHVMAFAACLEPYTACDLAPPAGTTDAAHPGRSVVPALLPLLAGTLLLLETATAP
CYP2C9 inhib – inhibitors of human CYP2C9; P11712; CYP2C9 Supersomes, luciferin-H conversion, luminescence; inhibition, % at 5 µM; actives 20% (n = 96,000); AID 777;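 active = blocking of liver enzyme CYP2C9 beyond about 50% at 5 µM, limit read from the data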
CYP2C19 act – activators of human cytochrome P450 2C19; recombinant CYP2C19, luciferin-H EGE luminescence; stronger effect = higher value; 0 = fully inhibited enzyme, 1 = untreated enzyme; P33261; AID 1025; activation factor at 5 µM; 96,000 tested, under 10 active;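 active = activation factor of at least 2 at 5 µM in the primary screen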;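 note: 0 = wells with 2.5 mM tranylcypromine and 1 = vehicle-only wells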
CYP2C19 inhib – human CYP2C19 inhibition. actives 21% (n = 96,000). inhibition, % at 5 µM. AID 778. CYP2C19 Supersomes, luciferin-H EGE luminescence, 30 min;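 active = CYP2C19 inhibition above a set limit at 5 µM in the primary screen, cut at about 50% in these data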;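 note: plate controls were negative control wells for no effect and 2.5 mM tranylcypromine positive control for full effect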
Numbers without * were called inactive. Most compounds without a hit are left out; they make up all but 31% or so of the library.

SMILES	CYP2C9 activ	PLAP activator	CYP2C9 inhib	CYP2C19 act	CYP2C19 inhib
Cc1ccc(S(=O)(=O)c2c(C)cc(C)nc2Cl)cc1	1.7	1.4	-70.5	0.1	94.3*
O=C1Nc2ccccc2/C1=N/c1sc2c(c1C(=O)NCCc1ccccc1)CCCC2	0.5	1.1	49.7	0.7	26.4
CCOC(=O)c1ccc(NCc2nc3ccccc3[nH]2)cc1	0.3	1	65.3*	0.9	14.7
COc1ccc(-c2noc(CSc3nc4ccccc4c(=O)n3-c3ccc(C)cc3)n2)cc1	0.3	1.1	65.5*	0.4	62.8*
NC(=O)C1CCN(C(=O)N2c3ccccc3Sc3ccccc32)CC1	1	1.5	1.8	0.8	22.5
Cc1ccc(N(CC(=O)NC2CC3CCC2C3)S(C)(=O)=O)cc1C (stereo not drawn)	0.9	1.4	10.5	0.3	73.2*
CC(Sc1nnc(N)s1)C(=O)Nc1ccc(N2CCOCC2)cc1 (stereo not drawn)	1.1	1.3	-12.0	1.1	-5.1
O=C(COc1ccc(Cl)cc1)N1CCN(c2ccc([N+](=O)[O-])c(N3CCCCC3)c2)CC1	0.4	1.2	60.7*	0	98.3*
O=S(=O)(/C=C/c1ccccc1)Nc1ccc2c(c1)OCO2	0.1	1.2	87.2*	0	99.8*
Oc1ccc(/C=N/Nc2nccnc2Cl)cc1	0	1.1	99.8*	0	98.1*
O=C(Nc1cccc(-c2cn3cccnc3n2)c1)c1ccc(Br)o1	0.4	0.8	58.4*	1	-2.8
CCCOC(=O)/C(C(N)=NCc1ccccc1)=C(\O)OCCC	0.7	0.8	35.0	0.6	42.0
Cc1cccc(-c2noc(CCC(=O)NCc3ccccc3)n2)c1	0.7	0.8	34.9	0.9	13.1
O=C(Nc1nc2ccccc2s1)C1CC(=O)N(c2ccc(Cl)cc2)C1 (stereo not drawn)	0.5	0.9	54.4*	0.8	20.2
CC(=O)c1cc2c(cc1NC(=O)CN1CCCCCCC1)OCO2	0.3	1.2	68.7*	0.2	83.4*
O=C(Nc1ccc(CN2CCCCC2)cc1)c1ccc(Br)o1	1.1	0.8	-7.1	1.1	-6.0
CCCCn1cnc2cc(NCc3ccncc3)ccc21	0.4	1	62.4*	0.4	55.9*
COc1cccc(C(=O)O/N=C/c2ccc(Sc3ccc(C)cc3)nc2)c1	0.8	0.8	19.0	0.9	9.7
CCCOC(=O)c1ccc(Oc2cn[nH]c2-c2ccc(OC)cc2O)cc1	0	2.9*	99.1*	0	96.6*
COc1ccc(N=c2sc3ccccc3n2C)cc1	0.7	0.8	28.7	0.5	51.3*
C=CCNS(=O)(=O)c1sccc1/C=N/O	1	1	1.8	0.4	59.9*
CCC(Sc1nc(=O)cc(N)n1CCc1ccccc1)C(=O)Nc1ccccc1C#N (stereo not drawn)	0.8	1.1	23.8	0.8	20.3
Cc1cc(C)n(C(=O)CCNC(=O)c2ccccc2Br)n1	2.1*	1	-112.4	1	4.2
CCc1nc(SCC(=O)N2c3ccccc3CC2C)c2c(C)c(C)sc2n1 (stereo not drawn)	0	1.4	99.2*	0.4	63.5*
O=C(CCc1ccc(S(=O)(=O)NCCc2ccccc2)cc1)N1CCN(Cc2ccc3c(c2)OCO3)CC1	0.6	1.4	43.3	0.5	53.1*
SMILES	CYP2C9 activ	PLAP activator	CYP2C9 inhib	CYP2C19 act	CYP2C19 inhib
CC(C)(C)OC(=O)NNC(=S)NCc1ccc(Cl)cc1	0.4	1.3	55.4*	0.4	56.6*
COc1ccc(CCCc2nnc(SCC(=O)Nc3ccc(C)c(C)c3)o2)cc1	0.9	0.9	10.0	0.7	26.2
COCCN(CC(=O)NCc1ccc(F)cc1)C(=O)CCC(=O)Nc1nccs1	0.9	1.3	11.6	1	1.3
O=C(NC1CCCCC1)c1ccc(CNc2ccccc2)o1	0.4	0.8	58.1*	0.4	62.0*
COc1ccccc1N1CCN(Cc2cccc(OC)c2OC)CC1	1	1	-4.7	0.6	43.3
O=C(c1cccc(Br)c1)N1CCN(C(=O)N2CCCCC2)CC1	0.4	1.1	61.1*	0.2	76.6*
NC(=O)NC(c1ccccc1)c1cccc2ccccc12 (stereo not drawn)	1	0.8	-1.2	0.3	71.7*
O=C(NC1CC2CCCC(C1)N2S(=O)(=O)c1ccccc1)c1ccco1 (stereo not drawn)	0.7	0.8	34.9	0.6	35.5
Cc1ccc2nc(-c3ccc(S(=O)(=O)N4CCOCC4)cc3)cn2c1	1	0.9	-2.9	1	3.4
O=C(Nc1cccc(F)c1)C1CCN(c2nnnn2-c2ccccc2)CC1	0.5	1.2	50.6*	0.6	38.4
CN(C)/C=N/c1c(C#N)nnn1Cc1ccccc1	1.2	1	-20.9	0.3	66.8*
O=C(CSC1CCCCC1)Nc1nccs1	0.6	1	42.3	0.2	83.5*
Cc1cnc(C(=O)Nc2nccs2)cn1	1.1	1.4	-7.1	1	-1.7
CCOc1ccc(S(=O)(=O)NC(C)(C)C)cc1-c1nc2c(C(C)(C)C)nn(C)c2c(=O)[nH]1	0.3	1.8	66.5*	0.8	22.2
O=C(CSc1nc2ccccc2o1)Nc1nc2ccc(Br)cc2s1	0.2	1.2	80.6*	0.1	94.3*
O=C(N/N=C/C=C/c1ccccc1)c1ccccc1Br	0.6	1.3	41.4	0.8	21.8
CC(C)C(O)(C#CCN1CCCCC1)c1ccccc1 (stereo not drawn)	0.9	1	11.3	0.3	71.5*
CCn1c(=O)c(C(=O)Nc2nc3ccccc3[nH]2)c(O)c2ccccc21	0.9	1	6.3	1	-1.3
CCOC(=O)c1[nH]c2ccc(C)cc2c1NC(=O)CN1CCCCC1	0.7	1	29.6	0.4	60.1*
COC(=O)c1c(C)[nH]c(C)c1-c1ccccc1	0.7	1	26.8	0.4	60.3*
CC1(C)C(c2ccccc2)=NC(c2ccccc2)N1O (stereo not drawn)	1.1	1.1	-9.6	0.6	40.0
COc1ccc(CNC(=O)c2ccc(NC(=O)C3CCCO3)cc2)cc1 (stereo not drawn)	0.9	1	6.0	1	-1.0
COc1ccc(C)cc1S(=O)(=O)N1CCCC(C(=O)NCC2CCCO2)C1 (stereo not drawn)	1.1	1	-8.6	1	-4.1
O=S(=O)(Nc1ccc2c(c1)OCCO2)c1cccs1	0.8	1	22.6	0.7	27.9
CNC(=O)c1ccc(-c2sc3nc(N4CCOCC4)c4c(c3c2N)CCCC4)o1	0.1	1.1	94.2*	0.1	91.9*
Cc1ccc(CNc2ccc(N3CCOCC3)c(C(=O)O)c2)s1	1.1	1.5	-6.4	1	-4.8
